Compound activity deposited in PubChem BioAssay by Johns Hopkins Ion Channel Center.
KCNQ2 inh = rat KCNQ2 potassium channel inhibitors, primary screen, cell-based, CHO-K1, FluxOR thallium flux, B-score; AID 2156, 2009; 20 min; active compounds read low; 310,000 tested, 1.1% active; Potassium voltage-gated channel subfamily KQT member 2 (Rattus norvegicus), O88943; B-score at 10 µM;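 active = fluorescence ratio B-score at most minus 3 library SDs, with starting brightness B-score within 2 library SDs, cut at about -5.5 in these data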
KCNQ2 pot = potentiators of rat KCNQ2 potassium channel; Potassium voltage-gated channel subfamily KQT member 2 (Rattus norvegicus), O88943; CHO-K1 KCNQ2, FluxOR thallium flux fluorescence; active compounds read high; B-score at 10 µM; 310,000 tested, 0.54% active; AID 2239, 2010;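 active = fluorescence ratio B-score at least 3 SD of library B-scores, with initial fluorescence B-score within 3 of them, cut at about 5.3 in these data; same plate scores as AID 2156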;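 also: B-score of peak minus minimum over baseline fluorescence ratio after K+ and Tl+ stimulus; positive B-score means potentiation of KCNQ2 with more thallium influx and brighter signal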
Large screens that a line does not name were inactive. In the library only some 1.6% were active in any assay of this set; here they are far more common.

COC(=O)C1C/C(=N/NS(=O)(=O)c2ccc(C)cc2)CS1 (stereo not drawn)	none (no result: KCNQ2 pot)
CC1=NN(C(N)=S)C(=O)C1N=Nc1cccc2ccccc12 (stereo not drawn)	none (no result: KCNQ2 pot)
O=S(=O)(c1ccc(-c2ccon2)s1)N1CCN(c2ccccn2)CC1	none
Cc1cc(C)nc(NC(=O)c2cc(-c3ccc(C)s3)nc3ccccc23)c1	none (no result: KCNQ2 pot)
O=c1cc(-c2c(O)c3ccccc3n(Cc3ccccc3)c2=O)[nH][nH]1	KCNQ2 inh -6.8
O=C(NC1CCCC1)C(c1ccccn1)N(C(=O)c1csnn1)c1ccccc1Br (stereo not drawn)	none
Cc1nc(N2CCN(C(=O)c3ccco3)CC2)c2c3c(sc2n1)CCC3	none
CC(C)N(Cc1nc(-c2ccc(Cl)cc2)no1)C(=O)C(c1ccccc1)c1ccccc1	KCNQ2 inh -6.21
Cc1cc(-c2ccccc2)nc2cc(C(=O)N(Cc3ccccc3)Cc3ccccc3)nn12	KCNQ2 inh -7.24
O=C1C(Cl)=C(NCCN2CCCCC2)C(=O)c2ccccc21	KCNQ2 inh -5.8
CC(C)(C)n1nc2c(c1NC(=O)Cc1cccs1)CSC2	KCNQ2 pot 9.5
COc1ccc(CN2CCN(C3CCC3)CC2CCO)cc1C (stereo not drawn)	none
O=C1c2ccccc2C(O)N1Cc1ccco1 (stereo not drawn)	none
CCC(C(=O)NCCc1ccccc1OC)n1nc(C)c2c(C)n(-c3ccccc3)nc2c1=O (stereo not drawn)	none (no result: KCNQ2 pot)
COc1ccc(C(=O)N/C(=C\c2ccccc2)C(=O)Nc2ccc(C(=O)O)cc2)cc1	none
CCN(Cc1ccccc1)S(=O)(=O)c1c(C)[nH]c(C)c1C(=O)N1CCCC1	none
Cc1ccc(S(=O)(=O)N2CCN(C(=O)CNC(=O)c3sc4ccccc4c3Cl)CC2)cc1	none
COc1ccc(C(C)=O)cc1CSCC(=O)O	none
CC1Sc2ccc(S(=O)(=O)N3CCC(C(=O)NCC(C)c4ccccc4)CC3)cc2NC1=O (stereo not drawn)	none
O=C1c2ccccc2OC2(C=Cc3ccccc3O2)N1Cc1ccccc1 (stereo not drawn)	KCNQ2 inh -8.3
COc1ccc(OC)c(CCNC(=O)c2cccc(NC3=NC4CS(=O)(=O)CC4S3)c2)c1 (stereo not drawn)	none
Cc1ccc(NC(=O)c2sccc2SCc2cccc(C(F)(F)F)c2)cc1	KCNQ2 inh -6.8
CCCC(=Nc1ccccc1OC)C1=C(O)CC(c2ccccc2)CC1=O (stereo not drawn)	none (no result: KCNQ2 pot)
Cc1ccsc1/C=C1/SC(N2CCOCC2)=NC1=O	none
OCCNCc1cc(Br)ccc1OCc1ccc(Cl)cc1	none
O=C(CSc1nnc(CCc2ccccc2)n1-c1ccc(Cl)cc1)NCc1ccccc1	KCNQ2 inh -7.4
CC(C)N1CCc2c(sc(NC(=O)CCS(=O)(=O)c3ccccc3)c2C#N)C1	none (no result: KCNQ2 pot)
CC(=O)N1CCOc2ccc(S(=O)(=O)N(C)c3cccc(C)c3)cc21	none
O=C(COC(=O)c1ccccc1)Nc1cc(Cl)ccc1Oc1ccccc1	none (no result: KCNQ2 pot)
O=S(=O)(Nc1ccc(-c2nc3cccnc3s2)cc1)c1ccccc1F	none
S=c1[nH]nc(-c2cc(-c3ccccn3)nc3ccccc23)o1	none
CC(C)CSC1=NSC2=NC(=O)/C(=C\c3cccs3)C(=N)N12	KCNQ2 pot 7.4
O=C(NNC(=S)NC(=O)c1sc2ccccc2c1Cl)c1ccc(Cl)cc1	KCNQ2 pot 13
CN(CC1CCOCC1)C(=O)CC1C(=O)NCCN1CC(c1ccccc1)c1ccccc1 (stereo not drawn)	KCNQ2 inh -5.88
Cc1ccc(C(C)C)c(OCCOCCN2CCNCC2)c1	none (no result: KCNQ2 pot)
c1ccc(Cn2c(CNc3nc4ccccc4n3CCN3CCCCC3)nc3ccccc32)cc1	KCNQ2 inh -7.3
CCN(CC)CCn1c2c(c(SCC(=O)Nc3cc(OC)cc(OC)c3)nc1=O)CCC2	none
O=C(OC(C(=O)NC1CCCCC1)c1ccccc1F)c1ccco1 (stereo not drawn)	none (no result: KCNQ2 pot)
COc1ccc(NC(=O)Cc2ccc(Cl)c(Cl)c2)cn1	none (no result: KCNQ2 pot)
N#Cc1ccc(-c2nc3cc(Cl)ccc3c(=O)n2O)cc1	none
CC1(C)CC(N2CCCC2)=CC(=[N+]2CCCCCC2)C1	none
Cc1ccc(S(=O)(=O)N(CC(=O)Nc2ccccc2-c2ccccc2)c2ccc(C)cc2C)cc1	KCNQ2 inh -6
COc1cc(/C=C(/C(=O)c2cccs2)c2nc3ccccc3[nH]2)cc(OC)c1O	KCNQ2 inh -6.06
COCC(=O)NC1CCCCCC1	none (no result: KCNQ2 pot)
COc1ccc(NC(=O)CCNS(=O)(=O)c2ccc3c(c2)c(=O)n(C)c(=O)n3C)c(OC)c1	none (no result: KCNQ2 pot)
COc1ccc(CCNC(=O)c2ccccc2N(C)S(=O)(=O)c2ccccc2)cc1	none
Cc1ccccc1CN1CCC(n2nccc2NC(=O)c2ccc3c(c2)OCO3)CC1	none (no result: KCNQ2 pot)
Cc1cc(C)cc(NS(=O)(=O)c2ccc(-c3cnc(C4CC4)o3)cc2)c1	none (no result: KCNQ2 pot)
Cc1cccc(NNC(N)=S)c1C	none (no result: KCNQ2 pot)
